About 8,800 targets were measured; listed, in parts, are those with a hit and a random draw of the rest. About 0.5% of all pairs of compound and target were hits.
Assays:
Test in all cases: log2 fold change, soluble protein after heating vs DMSO (PISA); higher = thermal stabilisation; K562 lysate, 10 uM; active = over 0.2 and 3.5 SD of the protein, either way, in both replicates (recomputed)
vemurafenib = compound: CCCS(=O)(=O)Nc1ccc(F)c(C(=O)c2c[nH]c3ncc(-c4ccc(Cl)cc4)cc23)c1F [vemurafenib]
Method in brief: (§1)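 To prepare the extract, K562 pellets were dounce-homogenised in PBS pH 7.4 with 1 mM MgCl2, giving crude material at 1 mg/mL protein. This was treated with 10 μM compound for 30 min, then heated in aliquots for 3 min over 48°C-58°C before pooling and addition of NP-40 to 0.5% at 4°C. Centrifugation at 21,000xg for 90 min left soluble protein in the supernatant, which TMTpro 16plex LC-MS/MS quantified with equalised channel sums. Results are log-two fold changes in thermal stability compared with solvent controls, from duplicates.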

[1] = compound: CCCS(=O)(=O)Nc1ccc(F)c(C(=O)c2c[nH]c3ncc(Cl)cc23)c1F
Method in brief: as §1

barasertib = compound: CCN(CCCOc1ccc2c(Nc3cc(CC(=O)Nc4cccc(F)c4)[nH]n3)ncnc2c1)CCOP(=O)(O)O [barasertib]
Method in brief: as §1

[2] = compound: CC[C@@H]1C(=O)N(C)c2cnc(Nc3ccc(C(=O)NC4CCN(C)CC4)cc3OC)nc2N1C1CCCC1
Method in brief: as §1

volasertib = compound: CC[C@@H]1C(=O)N(C)c2cnc(Nc3ccc(C(=O)N[C@H]4CC[C@H](N5CCN(CC6CC6)CC5)CC4)cc3OC)nc2N1C(C)C [volasertib]
Method in brief: as §1

[3] = compound: CCn1c(C(=O)N(C2CC2)C2CC2)cc2c3c(ncn3C)c(Nc3cc(C)n(C)n3)nc21
Method in brief: as §1

[4] = compound: CCn1cc(-c2ccnc3[nH]c(-c4cccc(CN(C)C)c4)cc23)c(-c2ccc(NC(=O)N(C)C)cc2)n1
Method in brief: as §1

[5] = compound: CN1CCC(CNc2ccc3ncc(-c4cccc(OC(F)(F)F)c4)n3n2)CC1
Method in brief: as §1

saracatinib = compound: CN1CCN(CCOc2cc(OC3CCOCC3)c3c(Nc4c(Cl)ccc5c4OCO5)ncnc3c2)CC1 [saracatinib]
Method in brief: as §1

sotrastaurin = compound: CN1CCN(c2nc(C3=C(c4c[nH]c5ccccc45)C(=O)NC3=O)c3ccccc3n2)CC1 [sotrastaurin]
Method in brief: as §1

alvocidib = compound: CN1CC[C@H](c2c(O)cc(O)c3c(=O)cc(-c4ccccc4Cl)oc23)[C@H](O)C1 [alvocidib]
Method in brief: as §1

Tubastatin A = compound: CN1CCc2c(c3ccccc3n2Cc2ccc(C(=O)NO)cc2)C1 [Tubastatin A]
Method in brief: as §1

[6] = compound: CNC(=O)C1=CC=CC=C1NC2=NC(=NC=C2Cl)NC3=C(C=C(C=C3)N4CCOCC4)OC
Method in brief: as §1

defactinib = compound: CNC(=O)c1ccc(Nc2ncc(C(F)(F)F)c(NCc3nccnc3N(C)S(C)(=O)=O)n2)cc1 [defactinib]
Method in brief: as §1

[7] = compound: CNc1nc(-c2ccc3c(N)n[nH]c3c2)cc(N2C[C@@H](C(=O)NC3CCCCC3)CC[C@H]2C)n1
Method in brief: as §1

encorafenib = compound: COC(=O)N[C@@H](C)CNc1nccc(-c2cn(C(C)C)nc2-c2cc(Cl)cc(NS(C)(=O)=O)c2F)n1 [encorafenib]
Method in brief: as §1

[8] = compound: COC(=O)[C@H](CCSC)NC(=O)C1=C(C=C(C=C1)NC[C@H](CS)N)C2=CC=CC=C2
Method in brief: as §1

alisertib = compound: COc1cc(Nc2ncc3c(n2)-c2ccc(Cl)cc2C(c2c(F)cccc2OC)=NC3)ccc1C(=O)O [alisertib]
Method in brief: as §1

[9] = compound: COc1cc2nc(-c3cc(F)ccc3O)nc(N[C@@H]3CNC[C@H]3C(C)(C)O)c2cc1OC
Method in brief: as §1

gefitinib = compound: COc1cc2ncnc(Nc3ccc(F)c(Cl)c3)c2cc1OCCCN1CCOCC1 [gefitinib]
Method in brief: as §1

Measured: log2 fold change

POMP (UniProt Q9Y244)
Chain of UniProt Q9Y244 (Q9Y244 whole entry, looked up): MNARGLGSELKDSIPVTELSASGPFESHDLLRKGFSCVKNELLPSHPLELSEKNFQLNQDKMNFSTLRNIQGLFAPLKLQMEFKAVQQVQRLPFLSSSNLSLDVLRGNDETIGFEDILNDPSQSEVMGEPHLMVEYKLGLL
inactive: vemurafenib -0.022 | [1] 0.001 | barasertib -0.034 | [2] 0.039 | volasertib -0.007 | [3] -0.028 | [4] 0.065 | [5] -0.061 | saracatinib 0.056 | sotrastaurin -0.064 | alvocidib 0.072 | Tubastatin A -0.061 | [6] 0.035 | defactinib 0.024 | [7] -0.03 | encorafenib 0.074 | [8] -0.002 | alisertib -0.013 | [9] -0.033 | gefitinib -0.093

PMS2 (UniProt P54278)
inactive: vemurafenib -0.015 | [1] -0.028 | barasertib 0.033 | [2] -0.072 | volasertib -0.147 | [3] 0.101 | [4] -0.02 | [5] 0.012 | saracatinib -0.004 | sotrastaurin 0.001 | alvocidib -0.001 | Tubastatin A -0.129 | [6] 0.03 | defactinib 0.021 | [7] 0.103 | encorafenib 0.038 | [8] 0.089 | alisertib 0.009 | [9] 0.02 | gefitinib 0.024

PDAP1 (UniProt Q13442)
Chain of UniProt Q13442 (Q13442 whole entry, looked up): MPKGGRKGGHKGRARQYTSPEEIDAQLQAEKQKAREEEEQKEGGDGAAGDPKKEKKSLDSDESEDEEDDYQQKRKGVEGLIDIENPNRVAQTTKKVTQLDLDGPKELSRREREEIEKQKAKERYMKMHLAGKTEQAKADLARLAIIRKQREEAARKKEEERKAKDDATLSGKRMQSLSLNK
active: [4] -0.267
inactive: vemurafenib -0.026 | [1] -0.01 | barasertib -0.064 | [2] 0.069 | volasertib 0.04 | [3] -0.043 | [5] 0.159 | saracatinib -0.002 | sotrastaurin -0.02 | alvocidib -0.074 | Tubastatin A 0.063 | [6] 0.004 | defactinib -0.012 | [7] 0.109 | encorafenib -0.038 | [8] -0.017 | alisertib 0.006 | [9] 0.018 | gefitinib -0.029

PRRC2A (UniProt P48634)
Chain of UniProt P48634 (P48634 whole entry, looked up): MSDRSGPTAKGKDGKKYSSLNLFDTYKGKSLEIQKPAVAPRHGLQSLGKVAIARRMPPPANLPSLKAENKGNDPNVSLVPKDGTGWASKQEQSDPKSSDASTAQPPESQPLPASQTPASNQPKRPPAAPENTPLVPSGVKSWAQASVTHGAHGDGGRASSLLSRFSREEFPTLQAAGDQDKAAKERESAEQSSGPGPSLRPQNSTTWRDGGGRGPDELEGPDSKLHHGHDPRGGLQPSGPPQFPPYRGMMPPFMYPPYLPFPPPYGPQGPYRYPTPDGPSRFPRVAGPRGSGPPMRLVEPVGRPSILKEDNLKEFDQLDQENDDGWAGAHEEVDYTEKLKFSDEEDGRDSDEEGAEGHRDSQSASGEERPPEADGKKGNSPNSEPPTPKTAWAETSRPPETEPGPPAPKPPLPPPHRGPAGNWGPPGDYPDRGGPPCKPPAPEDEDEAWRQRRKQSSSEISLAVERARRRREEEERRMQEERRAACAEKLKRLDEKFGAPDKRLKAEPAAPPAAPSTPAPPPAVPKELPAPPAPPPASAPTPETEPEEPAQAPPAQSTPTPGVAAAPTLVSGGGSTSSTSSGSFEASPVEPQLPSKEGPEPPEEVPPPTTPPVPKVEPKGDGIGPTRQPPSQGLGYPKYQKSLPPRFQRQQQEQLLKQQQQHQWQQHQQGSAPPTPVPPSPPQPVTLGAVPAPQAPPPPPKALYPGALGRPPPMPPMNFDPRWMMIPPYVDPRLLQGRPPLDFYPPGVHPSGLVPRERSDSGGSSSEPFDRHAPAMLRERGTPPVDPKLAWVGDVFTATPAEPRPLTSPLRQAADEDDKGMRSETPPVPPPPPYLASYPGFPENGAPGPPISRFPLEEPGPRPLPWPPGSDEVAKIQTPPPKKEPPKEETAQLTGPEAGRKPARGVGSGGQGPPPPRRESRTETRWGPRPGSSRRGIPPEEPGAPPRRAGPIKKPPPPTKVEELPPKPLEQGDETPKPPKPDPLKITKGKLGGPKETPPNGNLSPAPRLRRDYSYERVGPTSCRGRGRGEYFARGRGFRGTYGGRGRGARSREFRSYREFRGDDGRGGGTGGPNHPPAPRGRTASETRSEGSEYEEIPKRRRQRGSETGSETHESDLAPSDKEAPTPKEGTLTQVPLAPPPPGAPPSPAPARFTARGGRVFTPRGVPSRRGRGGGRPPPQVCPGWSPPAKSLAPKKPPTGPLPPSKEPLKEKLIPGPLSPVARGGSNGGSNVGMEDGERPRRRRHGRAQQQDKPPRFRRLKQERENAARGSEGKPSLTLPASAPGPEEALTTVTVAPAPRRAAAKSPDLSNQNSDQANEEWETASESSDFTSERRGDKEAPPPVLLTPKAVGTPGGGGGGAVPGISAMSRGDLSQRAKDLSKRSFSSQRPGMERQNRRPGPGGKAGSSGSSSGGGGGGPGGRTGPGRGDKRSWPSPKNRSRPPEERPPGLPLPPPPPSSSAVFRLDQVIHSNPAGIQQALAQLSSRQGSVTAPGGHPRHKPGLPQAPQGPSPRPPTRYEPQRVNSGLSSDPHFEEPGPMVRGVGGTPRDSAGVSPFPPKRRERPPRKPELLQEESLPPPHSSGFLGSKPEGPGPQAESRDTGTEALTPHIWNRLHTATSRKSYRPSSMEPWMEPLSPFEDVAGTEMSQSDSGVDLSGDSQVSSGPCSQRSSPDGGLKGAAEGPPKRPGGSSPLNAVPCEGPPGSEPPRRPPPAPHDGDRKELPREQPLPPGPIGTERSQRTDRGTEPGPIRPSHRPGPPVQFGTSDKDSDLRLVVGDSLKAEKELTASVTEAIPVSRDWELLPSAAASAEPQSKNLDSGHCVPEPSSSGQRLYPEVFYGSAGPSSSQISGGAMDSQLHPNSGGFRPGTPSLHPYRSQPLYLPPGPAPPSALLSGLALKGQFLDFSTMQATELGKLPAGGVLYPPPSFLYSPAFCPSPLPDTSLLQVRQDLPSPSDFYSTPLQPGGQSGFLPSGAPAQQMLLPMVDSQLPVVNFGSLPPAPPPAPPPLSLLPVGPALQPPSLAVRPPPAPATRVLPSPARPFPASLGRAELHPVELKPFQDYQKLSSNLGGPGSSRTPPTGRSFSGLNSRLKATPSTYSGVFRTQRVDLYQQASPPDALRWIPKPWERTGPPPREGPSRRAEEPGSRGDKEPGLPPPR
inactive: vemurafenib -0.006 | [1] 0.008 | barasertib -0.013 | [2] 0.107 | volasertib 0.012 | [3] 0.013 | [4] 0.05 | [5] 0.008 | saracatinib 0.049 | sotrastaurin -0.014 | alvocidib -0.006 | Tubastatin A -0.014 | [6] -0.001 | defactinib 0.046 | [7] -0.012 | encorafenib 0.048 | [8] -0.044 | alisertib 0.016 | [9] 0.005 | gefitinib -0.008

PWP1 (UniProt Q13610)
inactive: vemurafenib -0.09 | [1] 0.019 | barasertib 0.012 | [2] -0.032 | volasertib -0.004 | [3] -0.023 | [5] -0.039 | saracatinib 0.01 | sotrastaurin -0.021 | alvocidib 0.063 | Tubastatin A -0.017 | [6] -0.012 | defactinib 0.002 | [7] -0.046 | encorafenib 0.046 | [8] -0.013 | alisertib -0.014 | [9] 0.008 | gefitinib -0.017
active: [4] 0.62

POLA1 (UniProt P09884)
inactive: vemurafenib 0.002 | [1] 0 | barasertib 0.042 | [2] 0.021 | volasertib -0.012 | [3] 0.03 | [4] -0.009 | [5] -0.016 | saracatinib -0.003 | sotrastaurin 0.004 | alvocidib -0.01 | Tubastatin A -0.031 | [6] 0.037 | defactinib 0.016 | [7] -0.004 | encorafenib 0.022 | [8] 0.061 | alisertib -0.013 | [9] 0.014 | gefitinib 0.008

PUF60 (UniProt Q9UHX1)
inactive: vemurafenib 0.002 | [1] 0.015 | barasertib -0.005 | [2] 0.002 | volasertib 0.003 | [3] -0.015 | [4] 0.116 | [5] -0.018 | saracatinib 0 | sotrastaurin -0.02 | alvocidib 0.003 | Tubastatin A 0.019 | [6] -0.02 | defactinib -0.012 | [7] 0.008 | encorafenib -0.013 | [8] 0.019 | alisertib 0.005 | [9] -0.009 | gefitinib -0.022

PI4KB (UniProt Q9UBF8)
inactive: [1] 0.011 | barasertib -0.051 | [2] 0.049 | volasertib -0.026 | [3] -0.016 | [4] -0.038 | [5] 0.134 | saracatinib -0.006 | sotrastaurin 0.012 | alvocidib 0.005 | Tubastatin A -0.032 | [6] 0.228 | defactinib 0.094 | [7] 0.056 | encorafenib 0.081 | [8] -0.069 | alisertib -0.001 | [9] -0.097 | gefitinib 0
active: vemurafenib 0.222

PTPN7 isoform 3 (UniProt P35236)
inactive: vemurafenib 0.016 | [1] 0.06 | barasertib 0.026 | [2] -0.025 | volasertib -0.06 | [3] 0.063 | [4] -0.076 | [5] 0.124 | saracatinib 0.005 | sotrastaurin 0.015 | alvocidib -0.082 | Tubastatin A -0.138 | [6] 0.057 | defactinib 0.017 | [7] 0.038 | encorafenib -0.051 | [8] 0.122 | alisertib 0.021 | [9] -0.023 | gefitinib -0.025

POLR2M (UniProt P0CAP2)
inactive: vemurafenib 0.014 | [1] 0.02 | barasertib 0.021 | [2] -0.108 | volasertib -0.024 | [3] 0.008 | [4] -0.055 | [5] 0.067 | saracatinib -0.007 | sotrastaurin 0.041 | alvocidib -0.002 | Tubastatin A 0.031 | [6] 0.021 | defactinib 0.037 | [7] 0.035 | [8] -0.047 | alisertib -0.011 | [9] 0.019 | gefitinib 0.027
active: encorafenib 0.33

POLR2B (UniProt P30876)
inactive: vemurafenib 0.021 | [1] -0.004 | barasertib 0.039 | [2] -0.049 | volasertib -0.074 | [3] 0.01 | [4] -0.029 | [5] 0.017 | saracatinib 0.016 | sotrastaurin 0.024 | alvocidib -0.008 | Tubastatin A -0.092 | [6] 0.057 | defactinib 0.004 | [7] -0.026 | encorafenib 0.022 | [8] 0.121 | alisertib 0.002 | [9] -0.018 | gefitinib 0.012

PLEKHO2 (UniProt Q8TD55)
inactive: vemurafenib 0.034 | [1] 0.247 | barasertib 0.161 | [2] 0.068 | volasertib 0.151 | [3] 0.126 | [4] 0.136 | [5] 0.016 | saracatinib 0.278 | sotrastaurin -0.054 | alvocidib -0.067 | Tubastatin A -0.228 | [6] 0.281 | defactinib -0.001 | [7] -0.106 | encorafenib 0.007 | [8] 0.054 | alisertib -0.004 | [9] 0 | gefitinib 0.043

PDS5A (UniProt Q29RF7)
Chain of UniProt Q29RF7 (Q29RF7 whole entry, looked up): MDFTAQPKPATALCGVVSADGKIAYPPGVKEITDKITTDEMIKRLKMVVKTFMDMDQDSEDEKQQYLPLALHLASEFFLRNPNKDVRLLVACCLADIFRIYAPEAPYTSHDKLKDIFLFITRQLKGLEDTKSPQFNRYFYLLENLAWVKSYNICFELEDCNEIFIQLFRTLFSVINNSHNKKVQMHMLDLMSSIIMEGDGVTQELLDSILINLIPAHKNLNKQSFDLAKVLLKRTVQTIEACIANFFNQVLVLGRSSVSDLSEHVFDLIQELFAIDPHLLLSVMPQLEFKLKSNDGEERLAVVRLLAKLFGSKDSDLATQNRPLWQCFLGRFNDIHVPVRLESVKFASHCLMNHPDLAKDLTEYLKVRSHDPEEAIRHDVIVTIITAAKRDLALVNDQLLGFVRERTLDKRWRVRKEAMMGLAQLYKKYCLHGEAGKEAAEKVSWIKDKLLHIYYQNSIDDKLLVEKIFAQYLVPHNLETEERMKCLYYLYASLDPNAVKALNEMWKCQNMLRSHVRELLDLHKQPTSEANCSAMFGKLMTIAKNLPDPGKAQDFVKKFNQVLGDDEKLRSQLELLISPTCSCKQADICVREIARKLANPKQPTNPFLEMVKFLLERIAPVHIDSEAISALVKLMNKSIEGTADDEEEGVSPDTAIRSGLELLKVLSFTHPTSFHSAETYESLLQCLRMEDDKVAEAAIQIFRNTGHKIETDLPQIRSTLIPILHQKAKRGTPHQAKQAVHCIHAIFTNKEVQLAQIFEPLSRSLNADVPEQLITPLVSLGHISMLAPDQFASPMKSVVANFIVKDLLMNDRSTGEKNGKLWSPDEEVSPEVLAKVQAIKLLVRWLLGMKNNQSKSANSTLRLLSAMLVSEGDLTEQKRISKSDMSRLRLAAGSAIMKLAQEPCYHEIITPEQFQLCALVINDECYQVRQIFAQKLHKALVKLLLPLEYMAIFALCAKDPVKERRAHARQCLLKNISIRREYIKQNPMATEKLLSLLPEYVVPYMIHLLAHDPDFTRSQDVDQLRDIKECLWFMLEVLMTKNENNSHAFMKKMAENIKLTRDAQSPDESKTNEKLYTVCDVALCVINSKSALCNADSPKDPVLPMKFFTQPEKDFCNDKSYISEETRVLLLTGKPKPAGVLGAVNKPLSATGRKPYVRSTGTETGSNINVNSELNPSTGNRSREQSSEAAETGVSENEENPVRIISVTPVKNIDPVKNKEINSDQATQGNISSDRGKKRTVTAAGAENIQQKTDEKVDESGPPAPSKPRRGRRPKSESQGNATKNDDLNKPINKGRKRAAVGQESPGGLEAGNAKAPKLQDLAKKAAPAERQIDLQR
inactive: vemurafenib 0.023 | [1] 0.031 | barasertib 0.064 | [2] -0.057 | volasertib -0.029 | [3] 0.054 | [4] -0.12 | [5] -0.019 | saracatinib 0.007 | sotrastaurin 0.026 | alvocidib 0.023 | Tubastatin A -0.21 | [6] 0.016 | defactinib 0.016 | [7] -0.054 | encorafenib 0.048 | [8] -0.003 | alisertib 0.014 | [9] 0 | gefitinib -0.005

PPFIA2 (UniProt O75334)
Chain of UniProt O75334 (O75334 whole entry, looked up): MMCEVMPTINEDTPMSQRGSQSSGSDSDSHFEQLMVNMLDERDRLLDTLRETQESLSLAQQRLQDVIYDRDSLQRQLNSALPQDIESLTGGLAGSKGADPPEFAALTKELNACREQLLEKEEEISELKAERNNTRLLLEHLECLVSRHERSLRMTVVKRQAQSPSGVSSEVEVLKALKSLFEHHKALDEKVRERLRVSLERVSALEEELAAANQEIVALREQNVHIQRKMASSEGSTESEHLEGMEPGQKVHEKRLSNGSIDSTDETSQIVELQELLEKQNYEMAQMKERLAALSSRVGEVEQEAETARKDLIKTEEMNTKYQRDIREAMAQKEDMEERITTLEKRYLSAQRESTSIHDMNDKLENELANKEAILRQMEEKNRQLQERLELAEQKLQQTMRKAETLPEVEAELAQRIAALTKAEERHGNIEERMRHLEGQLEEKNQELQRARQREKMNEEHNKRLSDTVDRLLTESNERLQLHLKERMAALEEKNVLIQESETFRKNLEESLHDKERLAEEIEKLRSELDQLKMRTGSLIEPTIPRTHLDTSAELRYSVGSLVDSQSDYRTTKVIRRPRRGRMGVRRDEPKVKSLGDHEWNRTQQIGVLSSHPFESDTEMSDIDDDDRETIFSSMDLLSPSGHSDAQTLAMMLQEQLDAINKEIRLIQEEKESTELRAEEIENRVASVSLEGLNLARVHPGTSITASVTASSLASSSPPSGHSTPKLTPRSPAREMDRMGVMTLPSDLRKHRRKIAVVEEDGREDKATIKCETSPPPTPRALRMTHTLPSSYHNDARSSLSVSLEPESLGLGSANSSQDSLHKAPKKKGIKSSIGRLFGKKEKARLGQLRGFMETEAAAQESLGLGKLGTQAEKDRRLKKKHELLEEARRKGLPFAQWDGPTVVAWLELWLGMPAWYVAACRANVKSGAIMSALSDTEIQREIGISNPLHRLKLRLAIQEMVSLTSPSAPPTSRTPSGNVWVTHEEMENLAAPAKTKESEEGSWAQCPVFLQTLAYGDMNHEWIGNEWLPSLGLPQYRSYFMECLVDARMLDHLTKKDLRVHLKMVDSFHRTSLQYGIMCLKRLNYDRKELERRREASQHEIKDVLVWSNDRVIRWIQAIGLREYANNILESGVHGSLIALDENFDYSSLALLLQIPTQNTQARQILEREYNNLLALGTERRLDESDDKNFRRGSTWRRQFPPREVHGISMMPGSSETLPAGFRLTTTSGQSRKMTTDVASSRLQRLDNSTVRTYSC
inactive: vemurafenib 0.062 | [1] -0.018 | barasertib 0.054 | [2] 0.01 | volasertib 0.02 | [3] -0.127 | [4] -0.255 | [5] 0.146 | saracatinib -0.016 | sotrastaurin -0.05 | alvocidib -0.107 | Tubastatin A 0.021 | [6] 0.022 | defactinib -0.011 | [7] -0.026 | encorafenib -0.082 | [8] -0.029 | alisertib -0.007 | [9] 0.012 | gefitinib 0.057

PTPN23 (UniProt Q9H3S7)
inactive: vemurafenib -0.008 | [1] 0 | barasertib 0.003 | [2] -0.006 | volasertib -0.042 | [3] 0.026 | [4] -0.017 | [5] 0.007 | saracatinib 0.008 | sotrastaurin -0.001 | alvocidib -0.004 | Tubastatin A -0.035 | [6] -0.03 | defactinib -0.018 | [7] 0.016 | encorafenib 0.031 | [8] -0.018 | alisertib 0.012 | [9] -0.017 | gefitinib 0.005
